ALOX12 inh = blocks human arachidonate 12S-lipoxygenase; P18054; purified 12hLO, xylenol orange hydroperoxide absorbance; Potency, µM (series often up to 108 µM), actives largely listed as inhibitors; 1.1% of 580,000 active
Target sequence (P18054 whole entry, looked up): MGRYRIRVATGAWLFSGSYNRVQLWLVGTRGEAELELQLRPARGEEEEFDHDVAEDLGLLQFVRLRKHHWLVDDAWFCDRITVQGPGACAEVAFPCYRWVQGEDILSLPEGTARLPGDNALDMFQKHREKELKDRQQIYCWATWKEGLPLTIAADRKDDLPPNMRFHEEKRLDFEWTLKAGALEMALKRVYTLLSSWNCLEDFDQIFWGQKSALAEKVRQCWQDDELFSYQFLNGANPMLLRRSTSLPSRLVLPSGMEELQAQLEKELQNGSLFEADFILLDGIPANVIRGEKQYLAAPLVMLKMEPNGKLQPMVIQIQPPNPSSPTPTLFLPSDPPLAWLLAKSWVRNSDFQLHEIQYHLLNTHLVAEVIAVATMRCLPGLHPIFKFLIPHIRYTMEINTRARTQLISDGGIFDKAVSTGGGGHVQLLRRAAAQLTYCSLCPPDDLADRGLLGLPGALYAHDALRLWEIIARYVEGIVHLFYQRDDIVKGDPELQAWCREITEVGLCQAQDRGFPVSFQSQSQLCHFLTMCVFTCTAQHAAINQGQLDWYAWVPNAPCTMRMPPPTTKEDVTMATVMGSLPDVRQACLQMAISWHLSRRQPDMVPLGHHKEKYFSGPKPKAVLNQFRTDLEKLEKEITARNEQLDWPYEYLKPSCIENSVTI
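Purified human 12hLO at 150 nM in 25 mM Hepes, 0.01% Triton X-100, pH 7.0, preincubated 15 min at room temperature with compound. Reaction started with 40 uM arachidonic acid, 30 min at room temperature. Hydroperoxide measured by Fe-xylenol orange, 573/405 nm absorbance ratio.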
DT40 TDP1 no CPT = qHTS for Inhibitors of human tyrosyl-DNA phosphodiesterase 1 (TDP1): qHTS in cells in absence of CPT | 15% of 420,000 active | DT40 Tdp1-/- hTDP1 cells, no CPT, ATP luminescence, 48 h | AID 686978, 2013 | Potency, µM (doses to about 46.2 µM), actives largely listed as inhibitors; also: nearly all actives have a fitted effect of over 55% in size
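Compound effects on proliferation are scored in DT40 Tdp1-/-;hTDP1 cells in the absence of CPT. ATP levels (CellTiter-Glo luminescence) are recorded after a ≥48 hr, 37 °C incubation.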
HT1080-NT tox = kills 2HG-producing HT-1080-NT fibrosarcoma cells; HT-1080-NT fibrosarcoma viability, CellTiter-Glo ATP luminescence, 48 h; Potency, µM (top dose mostly 46.1 µM), usual class: cytotoxic; 1.6% of 360,000 active;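 also: NT is the 2HG producing partner of a matched IDH1 knockdown line; nearly all actives have a fitted effect of over 55% in size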
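Compounds were tested in concentration-response format on HT-1080-NT cells for 48 hours at 37 degrees C. Cell viability came from CellTiter-Glo luminescence; curves were classified by r2, response magnitude and activity.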
DT40 TDP1 CPT = DT40-hTDP1 cell growth loss with CPT. chicken DT40 Tdp1-/-;hTDP1 cells + 20 nM CPT, ATP luminescence, 48 h. Potency, µM (top dose mostly 46.2 µM), actives largely listed as inhibitors. 12% of 420,000 active. AID 686979; also: nearly all actives have a fitted effect of over 55% in size
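Cell growth measured by CellTiter-Glo luminescence after a minimum 48 h, 37 C compound exposure with 20 nM CPT in Tdp1-knockout DT40 cells stably expressing hTDP1, seeded 400/well; qHTS titration format.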
HT1080 IDH1KD tx = kills HT-1080 cells with IDH1 knockdown | 2% of 360,000 active | HT-1080 IDH1 knockdown viability, ATP luminescence, 48 h | Potency, µM (top dose mostly 46.1 µM), usual class: cytotoxic
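HT-1080-IDH1KD cells (IDH1 knocked down), 750/well in RPMI with 5% FBS, treated with compound 48 h at 37 degrees C. Viability by CellTiter-Glo luminescence, normalised to DMSO and no-cell wells; concentration-response curves classed.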
IL1B secr inh = blocks inflammasome-driven IL-1 beta release; AID 743279; activity change, % at 57.5 µM; 4.7% of 360,000 active; THP-1 LPS/ATP IL-1B secretion, AlphaLISA, 16 h; stronger effect = lower value; in the data active = activity change below about -50%; inconclusive = mostly about -30% to -49%
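THP-1 cells pretreated 1 hr with compounds (up to 57.5 uM final), then stimulated with LPS (250 ng/mL final) plus ATP (1.25 mM final); secreted IL-1B measured by AlphaLISA after 16 hr, decreased signal indicating inhibition.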
A number is an active result; – = inactive; ? = inconclusive; · = no result given; [ ] = another dose, or the depositor's remark. This is one part of a sample in which hits are shown more often than they occur. Unless noted, calls follow the shape of the dose curve; as a rule, active = well fitted curve in the direction sought with a large enough effect; inconclusive = small, poorly fitted or top-dose-only effect, or another doubt; inactive = no such curve, though single readings can be large; an effect the other way counts as inactive or inconclusive.

SMILES	ALOX12 inh	DT40 TDP1 no CPT	HT1080-NT tox	DT40 TDP1 CPT	HT1080 IDH1KD tx	IL1B secr inh
COc1ccc(N=Cc2cc3c(cc2O)OC(N)=C(C#N)C3c2ccccc2)cc1 (stereo not given)	–	21µM	?	?	?	–
O=C(c1cnccn1)N1CCC2(CC1)CC(N(Cc1ccc(F)cc1)C1CC1)CCO2 (stereo not given)	–	·	·	·	·	·
CN(C)c1ccc(CNc2ccccn2)cc1	–	?	–	–	–	–
CCCN(CC1CCOC1)S(=O)(=O)c1ccc(C)c(C)c1 (stereo not given)	–	·	·	·	·	·
COc1ccc(Cn2ccc3nc(C)c(C(=O)N4CCN(c5cc(C)ccc5C)CC4)cc3c2=O)cc1	–	23µM	·	21µM	·	·
O=C(Nc1nc2c(s1)CCCC2)c1cccnc1	–	–	–[9.24 µM]	?	–	–
Cc1nc2cccnc2n1CC1CCCN(S(=O)(=O)c2ccc(CC(C)C)cc2)C1 (stereo not given)	–	·	·	·	·	·
NCCCN(Cc1ccc(Cl)c(Cl)c1)c1ccc(Br)cn1	·	5.01µM	?	3.55µM	11.2µM	·
O=C(NN1CCOCC1)c1ccn(COc2ccc(F)c(Cl)c2)n1	–	·	·	·	·	·
CCc1noc(-c2cn(C3CCN(C(=O)c4cccc(OC(F)(F)F)c4)C3)nn2)n1 (stereo not given)	–	·	·	·	·	·
CCOc1ccc(CNC(=O)c2ccc3c(c2)N(Cc2ccccc2)CCS3)cc1	–	13µM	·	?	·	·
O=C(Nc1nnc(-c2ccncc2)o1)c1ccccc1F	–	–	–	?	–	–
O=C(COC(=O)c1ccccc1)Nc1ncc([N+](=O)[O-])s1	40µM	?	–	–	–	–
OCCOCCn1c(C(CO)Nc2nc(-c3ccccc3Br)cs2)nc2ccccc21 (stereo not given)	–	–	–	?	–	–
CCc1c(C2(O)CCCCC2)[nH]c2cc(C(F)(F)F)ccc12	·	13µM	?	?	?	–
CC(=O)Nc1sc2c(c1-c1nc3ccccc3s1)CN(C(C)C)CC2	–	·	·	·	·	·
COc1ccc(Cn2ccc3nc(C)c(C(=O)N4CCN(c5cccc(OC)c5)CC4)cc3c2=O)cc1	–	?	·	15µM	·	·
Cn1c(=O)c2c(nc(NCc3ccc4c(c3)OCO4)n2Cc2ccc(Cl)cc2Cl)n(C)c1=O	–	·	·	·	·	·
Cc1ccc(-n2nc(C)c3c(C(=O)NC4CCN(Cc5ccccc5)CC4)cc(C)nc32)cc1	7.1µM	·	·	·	·	·
CCSc1nnc(-c2ccc(C)cc2)c2ccccc12	–	16µM	–	?	–	–
O=[N+]([O-])c1ccc(C[n+]2ccccc2)cc1	–	–	–	–	–	–
CCOc1ccc(-c2nnc(SCC(=O)N(CC)c3cccc(C)c3)o2)cc1	–	10µM	·	21µM	·	·
CCC(=O)N(CCCN(C)C)c1nc(-c2cc(OC)ccc2OC)cs1	–	–	–	–	–	?
CC(C)N(C(=O)[C@H]1C[C@H](CC(=O)NC(C)(C)C)C(=O)N2CCc3c([nH]c4cc(-c5ccco5)ccc34)[C@]12C)C(C)C	?	?	–	?	–	-67
COc1ccccc1N(Cc1cc2cccc(C)c2[nH]c1=O)C(=O)c1cccc(Cl)c1	–	21µM	·	13µM	·	·
SMILES	ALOX12 inh	DT40 TDP1 no CPT	HT1080-NT tox	DT40 TDP1 CPT	HT1080 IDH1KD tx	IL1B secr inh
O=C(NP(=O)(N1CCCC1)N1CCCC1)C1=C(N2CCOCC2)/C(=C/c2cccc([N+](=O)[O-])c2)CC1	?	–	–	–	–	–
O=C(Nc1cc(F)cc(F)c1)c1ccc2ccccc2n1	–	·	·	·	·	·
C/C(=N\NC(=O)c1c(-c2ccccc2Cl)noc1C)c1cccc(NC(=O)C(C)C)c1	–	23µM	–	?	–	–
COc1ccc(CNC(=O)c2ccc3c(c2)N(Cc2ccccc2)CCS3)cc1	–	14.6µM	·	?	·	·
Cc1cc(-c2csc(NC(=O)c3ccc(S(=O)(=O)N(C)C)cc3)n2)c(C)n1-c1ccccc1	–	18µM	–	?	–	–
CC(=O)N1CC2(CCN(c3nc(C)cc(C(=O)O)n3)CC2)CC1C(=O)O (stereo not given)	–	·	·	·	·	·
CCCCC(CC)CNC(=O)c1nccnc1N (stereo not given)	–	·	·	·	·	·
Oc1ccc(Nc2nc3ccccc3nc2Nc2ccc(O)cc2)cc1	·	2.31µM	23.1µM	1.64µM	11.6µM	–
O=C(C1CCCN(S(=O)(=O)c2cccc3cccnc23)C1)N1CCc2ccccc21 (stereo not given)	–	16.4µM	–	23.1µM	–	–
Cc1cccc(C(=O)Nc2cccc(NC(=O)c3ccccc3)c2)c1	–	?	–	–	–	–
Cc1cccc(N2NC3(CCCC(C)C3)NC2=S)c1C (stereo not given)	8.9µM	·	·	·	·	·
Cc1ccccc1Nc1ncnc2c1c(-c1ccccc1)cn2-c1ccc(F)cc1	–	?	·	?	·	·
COc1cccc(C2=NOC(C(=O)NCc3ccccc3)C2)c1 (stereo not given)	–	4.6µM	?	5.2µM	?	–
CCCOc1cccc(NC(=O)c2c(-c3ccccc3Cl)noc2C)c1	–	8.2µM	·	9.2µM	·	·
CC(C(=O)N(C)c1ccccc1)S(=O)(=O)Cc1ccccc1F (stereo not given)	–	·	·	·	·	·
Cc1cccc(NS(=O)(=O)c2ccc3c(c2)OCCO3)c1	?	–	–	–	–	–
N#Cc1cccc(NC(=O)c2nc(-c3ccccc3)n(-c3ccccc3)n2)c1	–	18µM	–	?	–	–
COc1cc2c(c3oc(-c4ccccc4)cc(=O)c13)C=CC(C)(C)O2	?	26µM	–	16µM	–	–
C=CCC(NCc1ccccc1)c1ccc(OC)cc1 (stereo not given)	–	26µM	–	?	–	–
CC(=O)NCCn1c(SCc2ccc(C)cc2)nc2ccccc2c1=O	–	21µM	–	23µM	–	–
O=C1NC2(CCC3(CC2)OCCO3)NN1c1ccc(Cl)cc1	?	?	?	–	6.5µM	–
COc1ccc(-c2cc(C#N)nc(Cl)n2)cc1	4.5µM	4.6µM	7.3µM	4.1µM	9.2µM	·
Cc1cc(C)c(NC(=O)Cn2cnc3c2c(=O)n(C)c(=O)n3C)c(C)c1	–	·	·	·	·	·
NS(=O)(=O)c1ccc(NC(=O)c2cc(-c3cc(Cl)ccc3O)n[nH]2)cc1	–	?	?	–	18µM	–
CCCc1ccc2oc(C(=O)NCCc3nncn3CC)c(C)c2c1	–	·	·	·	·	·
Cc1ccc(-c2c(CN3CCN(c4cccc(C)c4)C(C)C3)csc2C)cc1 (stereo not given)	?	16µM	·	?	·	·
